From PubChem BioAssay (Tox21)
Records with an inconclusive call do not appear. The source made the active and inactive calls. Unless noted, the call rests on the fitted dose curve; in most records, active means well fitted curve in the direction sought with a large enough effect in the repeat runs; inconclusive means weak or mixed curves; inactive means no such curve, though single readings can be large; an effect the other way counts as inactive or inconclusive.

Assays:
[1] = qHTS assay to identify small molecule agonists of the RXR signaling pathway - cell viability counter screen (AID 1159529); further: nearly all actives have a fitted effect of over 50% in size; further: potency means the concentration at half of the fitted maximal effect
Outline: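 CellTiter-Glo luminescence gave viability in the wells also read for beta-lactamase. Cells (RXR-alpha-UAS-bla HEK 293T, 2% charcoal-stripped FBS medium) had 5 hr plating, then 16 hr compound exposure at 37 C; tetraoctyl ammonium bromide served as positive control.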

[2] = qHTS assay to identify small molecule antagonists of the retinoid acid receptor (RAR) signaling pathway - cell viability counter screen (AID 1159551); further: nearly all actives have a fitted effect of over 35% in size; further: potency means the concentration at half of the fitted maximal effect
Outline: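 Following overnight attachment, C3RL4 reporter cells received DMSO-dissolved compounds and then retinol (1 uM final). Six hours later at 37 C, ATP content was measured by CellTiter-Glo luminescence.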

[3] = qHTS assay to identify small molecule antagonists of the retinoic acid receptor (RAR) signaling pathway (AID 1159552; further: nearly all actives have a fitted effect of over 50% in size; further: potency means the concentration at half of the fitted maximal effect)
Outline: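 Luminescent RARE reporter read-out in C3RL4 cells: 6 hr co-treatment at 37 C of test compounds with retinol at 1 uM final. Cells plated overnight beforehand; luciferase reagent incubated 30 min at room temperature before reading.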

[4] = qHTS assay to identify small molecule agonists of the retinoic acid receptor (RAR) signaling pathway (AID 1159553); further: potency means the concentration at half of the fitted maximal effect
Outline: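 Cell line C3RL4, RARE luciferase reporter. Treatment: compounds in DMSO, 6 hr, 37 C, 5% CO2, after overnight plating. Detection: luminescence, 30 min RT after reagent.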

[5] = qHTS assay to identify small molecule antagonists of the estrogen related receptor (ERR) signaling pathway from Tox21 library - cell viability counter screen (AID 1224834); further: nearly all actives have a fitted effect of over 30% in size; further: potency means the concentration at half of the fitted maximal effect
Outline: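 Viability readout (CellTiter-Fluor fluorescence, 30 min at 37 C) multiplexed with the ERR assay; cells treated 17.5 h at 37 C with compounds delivered in DMSO.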

[6] = target: Luciferin 4-monooxygenase (Photinus pyralis) (UniProt P08659); test: qHTS assay to identify small molecule inhibitors of firefly luciferase (AID 1224835); further: nearly all actives have a fitted effect of over 25% in size; further: potency means the concentration at half of the fitted maximal effect
Luciferin 4-monooxygenase (Photinus pyralis), sequence (P08659 whole entry, looked up): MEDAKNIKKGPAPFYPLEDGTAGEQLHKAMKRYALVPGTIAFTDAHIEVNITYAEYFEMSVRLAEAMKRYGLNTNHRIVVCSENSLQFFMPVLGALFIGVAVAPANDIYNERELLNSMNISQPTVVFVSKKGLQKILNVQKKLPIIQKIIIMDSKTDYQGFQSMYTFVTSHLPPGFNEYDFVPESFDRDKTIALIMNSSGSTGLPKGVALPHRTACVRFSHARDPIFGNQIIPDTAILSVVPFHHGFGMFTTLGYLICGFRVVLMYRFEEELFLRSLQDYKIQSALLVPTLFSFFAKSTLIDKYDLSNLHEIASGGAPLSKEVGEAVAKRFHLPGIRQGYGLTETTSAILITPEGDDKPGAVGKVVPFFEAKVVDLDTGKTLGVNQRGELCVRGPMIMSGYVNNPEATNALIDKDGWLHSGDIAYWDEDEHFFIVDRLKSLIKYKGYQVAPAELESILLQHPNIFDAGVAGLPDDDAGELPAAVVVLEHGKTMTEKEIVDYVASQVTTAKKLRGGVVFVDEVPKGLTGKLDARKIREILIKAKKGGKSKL
Outline: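 Quantitative HTS format; KM concentrations of both substrates. Purified P. pyralis FLuc activity quantified from luminescence images.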

[7] = qHTS assay to identify small molecule agonists of the constitutive androstane receptor (CAR) signaling pathway - cell viability counter screen (AID 1224836); further: nearly all actives have a fitted effect of over 45% in size; further: potency means the concentration at half of the fitted maximal effect
Outline: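 Cell viability multiplexed with the CAR agonist screen: CellTiter-Fluor fluorescence after 23 hr at 37 C. HepG2-CYP2B6-hCAR cells got compounds at 15 concentrations with PK11195 at 0.75 uM final.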

[8] = qHTS assay to identify small molecule antagonists of the constitutive androstane receptor (CAR) signaling pathway - cell viability counter screen (AID 1224837); further: series mostly up to about 92 µM; nearly all actives have a fitted effect of over 45% in size
Outline: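 Fluorescence from CellTiter-Fluor served as the viability signal. Human hepatoma HepG2 cells stably bearing hCAR and CYP2B6-2.2kb received compound plus CITCO (50 nM final) for 23 hr.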

[9] = qHTS assay to identify small molecule antagonists of the estrogen related receptor signaling pathway with the pleiotropic PPARgamma coactivator (PGC) from Tox21 10K library - cell viability counter screen (AID 1224840; active means well fitted cell-killing curve with a large enough effect in the repeat runs, not every such curve was filed as active; further: nearly all actives have a fitted effect of over 40% in size)
Outline: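 Compounds in DMSO, alongside positive and negative controls, were pinned onto PGC/ERR cells (2,000 per well). Exposure lasted 17.5 hours at 37 C, followed by a 30-minute CellTiter-Fluor incubation and fluorescence reading.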

[10] = target: Thyrotropin receptor (Homo sapiens) (UniProt P16473); test: qHTS assay to identify small molecule agonists of the thyroid stimulating hormone receptor (TSHR) signaling pathway (AID 1224843; calls by dose curve; further: nearly all actives have a fitted effect of over 45% in size)
Thyrotropin receptor (Homo sapiens), sequence (P16473 whole entry, looked up): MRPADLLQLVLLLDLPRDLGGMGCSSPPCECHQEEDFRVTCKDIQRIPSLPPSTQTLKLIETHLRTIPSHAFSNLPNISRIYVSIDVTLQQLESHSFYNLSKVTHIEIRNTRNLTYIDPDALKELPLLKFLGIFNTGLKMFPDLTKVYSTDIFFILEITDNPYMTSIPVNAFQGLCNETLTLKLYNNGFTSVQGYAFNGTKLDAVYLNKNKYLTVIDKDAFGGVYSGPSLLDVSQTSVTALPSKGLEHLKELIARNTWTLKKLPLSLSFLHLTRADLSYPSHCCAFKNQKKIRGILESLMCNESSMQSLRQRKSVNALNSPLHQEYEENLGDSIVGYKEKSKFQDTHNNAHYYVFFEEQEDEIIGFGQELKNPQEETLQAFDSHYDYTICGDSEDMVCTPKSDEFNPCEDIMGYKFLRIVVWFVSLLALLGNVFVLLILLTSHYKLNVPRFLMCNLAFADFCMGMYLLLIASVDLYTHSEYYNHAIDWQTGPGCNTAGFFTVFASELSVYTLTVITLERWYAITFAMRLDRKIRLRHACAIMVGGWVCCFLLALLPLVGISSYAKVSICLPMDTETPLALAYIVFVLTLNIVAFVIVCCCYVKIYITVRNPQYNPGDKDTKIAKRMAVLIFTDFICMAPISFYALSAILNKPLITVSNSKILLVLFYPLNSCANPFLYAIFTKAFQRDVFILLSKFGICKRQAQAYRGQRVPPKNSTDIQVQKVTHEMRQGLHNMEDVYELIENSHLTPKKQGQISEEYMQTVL
Outline: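 Cell line HEK293 with TSHR; density 800/well. Exposure 30 min RT. Readout HTRF cAMP (cAMP-d2/anti-cAMP-cryptate), 1 h RT before reading.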

[11] = target: Nuclear receptor subfamily 1 group I member 3 (Homo sapiens) (UniProt Q14994); test: qHTS assay to identify small molecule antagonists of the constitutive androstane receptor (CAR) signaling pathway (AID 1224838);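 further: HepG2 cells stably expressing hCAR with CYP2B6 luciferase reporter stimulated by CITCO; nearly all actives have a fitted effect of over 40% in size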
Nuclear receptor subfamily 1 group I member 3 (Homo sapiens), sequence (Q14994 whole entry, looked up): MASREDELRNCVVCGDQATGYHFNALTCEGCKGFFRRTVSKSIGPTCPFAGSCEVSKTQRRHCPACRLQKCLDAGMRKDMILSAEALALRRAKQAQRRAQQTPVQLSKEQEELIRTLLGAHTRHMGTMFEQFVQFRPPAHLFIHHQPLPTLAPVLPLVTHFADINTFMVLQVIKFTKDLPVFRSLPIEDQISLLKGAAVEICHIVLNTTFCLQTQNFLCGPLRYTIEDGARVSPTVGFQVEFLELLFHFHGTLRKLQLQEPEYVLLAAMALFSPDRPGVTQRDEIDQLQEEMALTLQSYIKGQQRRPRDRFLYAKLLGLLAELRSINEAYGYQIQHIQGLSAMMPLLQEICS
Outline: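 Quantitative HTS in double-stable HepG2-CYP2B6-hCAR cells. After 4 h plating, cells get compound (15 concentrations) and CITCO at 50 nM final, incubate 24 h at 37 C, then ONE-Glo luminescence is read.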

[12] = target: Nuclear receptor subfamily 1 group I member 3 (Homo sapiens) (UniProt Q14994); test: qHTS assay to identify small molecule agonists of the constitutive androstane receptor (CAR) signaling pathway (AID 1224839); further: nearly all actives have a fitted effect of over 15% in size; further: potency means the concentration at half of the fitted maximal effect
Outline: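 Luminescent ONE-Glo read-out after 24 hr, 37 C exposure of double-stable HepG2-CYP2B6-hCAR reporter cells to a 15-point compound series, in the presence of 0.75 uM PK11195 (final).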

[13] = qHTS assay to identify small molecule antagonists of the estrogen related receptor signaling pathway with the pleiotropic PPARgamma coactivator (PGC) from Tox21 10K library (AID 1224841; call rule not given here; further: actives are mostly falling curves and most rising ones were filed inactive; nearly all actives have a fitted effect of over 50% in size; further: potency means the concentration at half of the fitted maximal effect)
Outline: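 Compound exposure ran 18 hours at 37 C in PGC/ERR cells (2,000/well) that had first rested 6 hours in a 37 C/5% CO2 incubator. Luciferase activity was then detected with One-Glo after a 30-minute room-temperature step.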

[14] = qHTS assay to identify small molecule agonists of the estrogen related receptor signaling pathway with the pleiotropic PPARgamma coactivator (PGC) from Tox21 10K library (AID 1224842); further: nearly all actives have a fitted effect of over 15% in size
Outline: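 PGC/ERR reporter cells (NTP line) were seeded 2,000 per well, rested 6 h at 37 C/5% CO2, then pin-dosed with compounds in DMSO for 18 h at 37 C; luciferase read by One-Glo luminescence after 30 min at room temperature.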

[15] = qHTS assay to identify small molecule antagonists of the estrogen related receptor (ERR) signaling pathway - cell viability counter screen (AID 1224818);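 further: series mostly up to about 46 µM; viability measured after 17.5 h of compound exposure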
Outline: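 Here, ERR cells are plated at 2,000 cells per well, allowed 6 h to attach, and treated with compounds in DMSO for 17.5 h at 37 C. CellTiter-Fluor is then added and fluorescence read after 30 min.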

[16] = qHTS assay to identify small molecule antagonists of the estrogen related receptor (ERR) signaling pathway (AID 1224819; further: nearly all actives have a fitted effect of over 50% in size; further: potency means the concentration at half of the fitted maximal effect)
Outline: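 LOPAC library screened for antagonism as reduced One-Glo luminescence in ERR reporter cells (2,000/well). Compounds were added after 6 h pre-incubation and left 18 h at 37C; reading followed a 30 min room-temperature reagent step.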

[17] = qHTS assay to identify small molecule antagonists of the estrogen related receptor signaling pathway with the pleiotropic PPARgamma coactivator (PGC) cell viability counter screen (AID 1224822;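 further: series mostly up to about 46 µM; viability read after 17.5 h compound exposure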)
Outline: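 qHTS format, DMSO compound stocks pin-transferred onto PGC/ERR cells 6 h after plating; 17.5 h exposure at 37 C, then CellTiter-Fluor fluorescence.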

[18] = qHTS assay to identify small molecule agonists of the estrogen related receptor (ERR) signaling pathway (AID 1224820)
Outline: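 Cells: ERR line from NTP, 2,000/well. Pre-incubation 6 h, 37 C/5% CO2. Compound (DMSO) pin transfer, 18 h 37 C. One-Glo, 30 min RT, luminescence.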

[19] = tested on: estrogen-related receptor alpha (ERRalpha) with PGC-1alpha coactivator, human; test: qHTS assay to identify small molecule antagonists of the estrogen related receptor signaling pathway with the pleiotropic PPARgamma coactivator (PGC) (AID 1224821; calls by dose curve)
Outline: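 Luminescent read-out (One-Glo, 30 min at room temperature) following 18 h treatment of PGC/ERR cells at 37 C with compounds delivered in DMSO. Cells had settled 6 h at 37 C/5% CO2 before dosing.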

[20] = qHTS assay to identify small molecule agonists of the estrogen related receptor signaling pathway with the pleiotropic PPARgamma coactivator (PGC) (AID 1224823)
Outline: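 Steps: plate PGC/ERR cells at 2,000 cells/well; incubate 6 h, 37 C/5% CO2; pin-transfer compounds (DMSO); incubate 18 h, 37 C; add One-Glo; 30 min RT; read luminescence.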

Measured: Potency

CCCCN1CCCC[C@H]1C(=O)Nc1c(C)cccc1C
inactive: [1] | [2] | [3] | [4] | [5] | [6] | [7] | [8] | [9] | [10]

Cc1cc2c(cc1C(F)(F)F)N(C(=O)Nc1ccc(Oc3cccnc3C)nc1)CC2
active: [5] 15.6 µM | [13] 7.81 µM
inactive: [1] | [2] | [3] | [4] | [6] | [7] | [8] | [11] | [12] | [14]

CN(C)c1ccc(C2(c3ccc(N(C)C)cc3)OC(=O)c3cc(N(C)C)ccc32)cc1
inactive: [1] | [2] | [3] | [4] | [5] | [6] | [7] | [8] | [12] | [9] | [13] | [14]

CC(=O)SC[C@@H](Cc1ccccc1)C(=O)NCC(=O)OCc1ccccc1
inactive: [1] | [2] | [3] | [4] | [5] | [6] | [7] | [8] | [9]

N=C1C=CC(=C(c2ccc(N)cc2)c2ccc(N)cc2)C=C1
inactive: [1] | [4] | [12] | [14]
active: [2] 19.3 µM | [3] 13.7 µM | [5] 21.7 µM | [6] 20 µM | [7] 34.4 µM | [13] 3.44 µM

CSc1ccc(C(=O)c2[nH]c(=O)[nH]c2C)cc1
inactive: [1] | [2] | [3] | [4] | [15] | [16] | [17] | [5] | [6] | [7] | [8] | [9]

CCCC1O[C@@H]2C[C@H]3[C@@H]4CCC5=CC(=O)C=C[C@]5(C)[C@H]4[C@@H](O)C[C@]3(C)[C@]2(C(=O)CO)O1 (stereo partly drawn)
active: [3] 48.6 µM | [13] 48.6 µM
inactive: [1] | [2] | [4] | [15] | [18] | [19] | [20] | [6] | [7] | [8] | [11] | [12] | [9] | [14]

CSc1cnc(C)cn1
inactive: [1] | [2] | [3] | [4] | [5] | [6] | [7] | [8] | [9] | [10]

CC1=NC(C)OC1C (stereo not drawn)
inactive: [1] | [2] | [3] | [4] | [5] | [6] | [7] | [8] | [11] | [12] | [9] | [10]

S=c1[nH]c2ccccc2s1
active: [4] 8.63 µM | [6] 39.9 µM | [12] 54.5 µM | [13] 6.11 µM
inactive: [1] | [2] | [3] | [15] | [16] | [18] | [20] | [7] | [8] | [11] | [14]

O=c1[nH]cnc2nc[nH]c12
inactive: [1] | [2] | [3] | [4] | [5] | [6] | [7] | [8] | [11] | [9] | [13] | [14] | [10]

O=C(N/N=C/c1ccccc1O)c1ccncc1
active: [4] 29.8 µM | [5] 9.44 µM | [6] 27.5 µM
inactive: [1] | [2] | [3] | [7] | [11] | [12] | [9] | [14] | [10]

C1CCCC1
inactive: [1] | [2] | [3] | [4] | [5] | [6] | [7] | [8] | [12] | [9] | [13] | [14]

Nc1c(Cl)cc(Cl)cc1Cl
inactive: [1] | [2] | [3] | [4] | [5] | [6] | [7] | [8] | [11] | [12] | [9] | [10]

O=C1Cc2cc(CCN3CCN(c4nsc5ccccc45)CC3)c(Cl)cc2N1
active: [1] 23.9 µM | [16] 20.3 µM | [5] 29.8 µM
inactive: [2] | [3] | [4] | [18] | [20] | [6] | [7] | [8] | [11] | [14] | [10]

CCC(N)(CO)CO
inactive: [1] | [2] | [3] | [4] | [5] | [6] | [7] | [8] | [12] | [9] | [13] | [14]
